In PubChem BioAssay (NCATS):
Where “and” joins values, the source holds several entries; their conditions need not be identical. Equal entries are not always repeated. Inconclusive results are not listed. Where a call stands in place of a potency, no number is given. Calls of active or inactive are those of the source. Unless noted, calls come from the whole dose curve; as a rule, active = well fitted curve in the direction sought with a large enough effect; inconclusive = small, poorly fitted or top-dose-only effect, or another doubt; inactive = no such curve, though single readings can be large; an effect the other way counts as inactive or inconclusive.

What was measured:
[1] = Cell Viability - Hek293 (AID 427;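 active = compounds whose dose-response curve shows a full or clear partial loss of cell viability, called from curve shape rather than a numeric limit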;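 note: potency is the fitted concentration of half-maximal effect; cells exposed to compound for 40 hours at 37 °C before reading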); conditions: qHTS
Procedure, shortened: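 qHTS, human embryonic kidney (adenovirus-transformed) cells; 40 hr cpd, 37 °C; CellTiter-Glo ATP luminescence. Norm: DMSO = 0, 100 uM tamoxifen = 100% inhibition. Hill-fit AC50.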

[2] = Cell Viability - SK-N-SH (AID 435; calls by dose curve;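 note: potency is the fitted concentration of half-maximal effect; compound exposure lasted 40 h at 37 °C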); conditions: SK-N-SH neuroblastoma cell viability qHTS
Procedure, shortened: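 Human neuroblastoma line, 40 h exposure at 37 °C, ATP quantified via luciferase luminescence; DMSO and 100 uM tamoxifen define 0 and 100% inhibition for AC50 fitting.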

[3] = Cell Viability - HUV-EC-C (AID 542); conditions: HUV-EC-C endothelial cell viability, qHTS; series mostly up to 92.2 µM; note: nearly all actives have a fitted effect of over 35% in size
Procedure, shortened: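 HUV-EC-C normal human vascular endothelial cells, 1000 cells/well, pre-incubated 5 hr at 37 °C, then exposed to compounds for 40 hr at 37 °C in complete medium. Viability measured as intracellular ATP by CellTiter-Glo luminescence; AC50 from Hill fits.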

[4] = Cell Viability - H-4-II-E (AID 543); conditions: H-4-II-E rat hepatoma viability; series mostly up to 92.2 µM; note: nearly all actives have a fitted effect of over 35% in size; note: potency is the fitted concentration of half-maximal effect
Procedure, shortened: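 Rat hepatoma H-4-II-E cells (1500/well) were plated, incubated 5 hr at 37 °C, then exposed to compounds for 40 hr at 37 °C. Cellular ATP was read by CellTiter-Glo luminescence; AC50 came from Hill-equation fits of concentration-response data.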

[5] = Cell Viability - SH-SY5Y (AID 544); conditions: SH-SY5Y neuroblastoma cell viability; viability change, negative = cytotoxic: at 92.2 µM (top of the series); note: nearly all actives have a fitted effect of over 55% in size; note: potency is the fitted concentration of half-maximal effect
Procedure, shortened: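 Human neuroblastoma SH-SY5Y cells (1500/well) in complete medium were exposed to compounds for 40 hr at 37 °C; intracellular ATP was then quantified by CellTiter-Glo luminescence after 20 min at room temperature. AC50 came from Hill-equation concentration-response fits.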

[6] = Cellular Toxicity (caspase-3) Renal Proximal Tubule (AID 667); conditions: renal proximal tubule cells; series mostly up to 91.7 µM;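 note: cells exposed to compound for 16 hours at 37 °C before detection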
Procedure, shortened: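 Caspase-Glo 3/7 read-out, rat primary kidney proximal tubule cells. Compound exposure 16 h, 37 °C; detection after 1 h at RT. Activity scaled to DMSO and 10 uM staurosporine.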

[7] = biological target: Cytochrome P450 3A4 (Homo sapiens) (UniProt P08684); assay: qHTS Assay for Inhibitors and Substrates of Cytochrome P450 3A4 (AID 884); conditions: recombinant CYP3A4, Luciferin-PPXE luminescence; series mostly up to 57.1 µM; note: nearly all actives have a fitted effect of over 50% in size
Procedure, shortened: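 20 nM human CYP3A4 with 25 uM Luciferin-PPXE (at KM) in 200 mM KPO4, preincubated 10 min with compound; NADPH regeneration started a 60 min RT reaction. Luciferin detected by luminescence, normalized to 57 uM ketoconazole as full inhibition.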

[8] = MultiTox-Fluor Cytotoxicity Assay - LYMP1-002 - Dead Cells (AID 960); conditions: LYMP1-002 lymphoblastoid cells, dead-cell protease fluorescence; series mostly up to 46.1 µM; note: nearly all actives have a fitted effect of over 60% in size
Procedure, shortened: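 Human lymphoblastoid cells (LYMP1-002), 2500/well in complete medium, were exposed to compounds for 16 hr at 37 C. Dead-cell protease activity was read as bis-AAF-R110 fluorescence (Ex/Em 485/520), normalized to DMSO and 15 uM tetraoctylammonium bromide; AC50 from Hill fits.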

[9] = Cell Viability - LYMP2-004 (AID 966); conditions: LYMP2-004 lymphoblastoid cell viability, qHTS; series mostly up to 92.2 µM; note: nearly all actives have a fitted effect of over 65% in size
Procedure, shortened: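 Human lymphoblastoid cells (2500/well) in complete medium were treated with compounds for 24 hr at 37 C, then intracellular ATP was measured by CellTiter-Glo luminescence. AC50 values came from Hill-equation fits of concentration-response data.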

[10] = Cell Viability - LYMP2-005 (AID 967); conditions: LYMP2-005 lymphoblastoid cell viability; series mostly up to 92.2 µM
Procedure, shortened: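 Luciferase-based ATP quantitation served as the viability measure in human lymphoblastoid LYMP2-005 cells exposed to test compounds for 24 h at 37 C in complete culture medium. Potency (AC50) was obtained by fitting concentration-response curves with the Hill equation.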

[11] = Cell Viability - LYMP2-012 (AID 982); conditions: LYMP2-012 lymphoblastoid cell viability qHTS; series mostly up to 92.2 µM;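 note: cellular ATP by luciferase luminescence where a drop means cytotoxicity; cells exposed to compound for one day before reading; nearly all actives have a fitted effect of over 55% in size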
[12] = Cell Viability - LYMP2-018 (AID 985); conditions: LYMP2-018 lymphoblastoid cells, viability (qHTS); series mostly up to 92.2 µM;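 note: compound exposure lasted 24 hr at 37 °C; nearly all actives have a fitted effect of over 50% in size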
Procedure, shortened: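 Human lymphoblastoid cells (2500/well) were pre-incubated 5 hr at 37 C, then exposed to compounds for 24 hr at 37 C in complete medium. Viability was read as intracellular ATP by CellTiter-Glo luminescence; AC50 values came from Hill-equation fits.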

[13] = Cell Viability - LYMP1-002 - Assay at 40 hr (AID 994); conditions: LYMP1-002 lymphoblastoid cell viability; series mostly up to 92.2 µM; note: nearly all actives have a fitted effect of over 60% in size
Procedure, shortened: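 Human lymphoblastoid cells, 2500/well in complete medium, were preincubated 5 hr at 37 C, then exposed to compounds for 40 hr at 37 C. Intracellular ATP was read by CellTiter-Glo luminescence after 30 min at room temperature; AC50 from Hill-equation fits.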

[14] = qHTS assay for small molecule agonists of retinoid X receptor alpha signaling (AID 588544; calls by dose curve); conditions: HEK293T RXRa-UAS-bla, beta-lactamase reporter, 18 h; 530 nm emission
[15] = biological target: Retinoic acid receptor RXR-alpha (Homo sapiens) (UniProt P19793); assay: as above; conditions: HEK293T RXRa-UAS-bla, beta-lactamase reporter, 18 h; series mostly up to 76.7 µM
[16] = biological target: Tumor necrosis factor (Homo sapiens) (UniProt P01375); assay: qHTS assay to identify small molecules that stimulate Tumor Necrosis Factor-alpha (TNF-alpha) secretion (AID 651757; active = well fitted curve in the direction sought with a large enough effect in the signal ratio; the % refers to the signal ratio); conditions: Human cells, HTRF 665/615 ratio; series mostly up to 92.2 µM
Procedure, shortened: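 THP-1 cells were exposed to compounds for 17 hrs at 37 C, after which secreted TNF-alpha was measured by homogeneous HTRF (TR-FRET) using cryptate- and XL665-labeled anti-TNF-alpha antibodies, read after 3 hr at room temperature.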

[17] = qHTS assay for small molecule agonists of the antioxidant response element (ARE) signaling pathway measured by Nrf2-dependant transcriptional activity (AID 720636; active = well fitted curve in the direction sought with a large enough effect in the repeat runs; an effect the other way counts as inactive or inconclusive); conditions: ARE-luc HepG2, Nrf2 luciferase reporter, 16 h; series mostly up to 92.4 µM
Procedure, shortened: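 ARE-luc HepG2 cells carrying an Nrf2-responsive luciferase reporter, in medium with 1% dialyzed FBS, exposed to compound for 16 hr at 37 C, 5% CO2. Luminescence read 30 min after ONE-Glo addition.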

[18] = qHTS assay for small molecule antagonists of retinoid X receptor alpha signaling (AID 588546; active = well fitted inhibition curve with a large enough effect in the signal ratio, with a control signal flat, not every such curve was filed as active; the % refers to the signal ratio;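 note: cells stimulated with 9-cis-retinoic acid as agonist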); conditions: HEK293T RXRa-UAS-bla, beta-lactamase ratio, antagonist mode; measured here: W530 green channel, cytotoxicity proxy
Procedure, shortened: (§1)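 Beta-lactamase reporter inhibition, read as CCF4 fluorescence ratio (ex 405, em 460/530 nm) after 2 h at RT. HEK293T UAS-bla cells, 2500/well, were stimulated with 9-cis-RA at 500 or 100 nM final alongside test compound for 18 h at 37 C.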

[19] = biological target: Retinoic acid receptor RXR-alpha (Homo sapiens) (UniProt P19793); assay: as above; conditions: HEK293T RXRa-UAS-bla, beta-lactamase ratio, antagonist mode
Procedure, shortened: as §1

[20] = qHTS assay for environmental chemicals that activate the Aryl hydrocarbon Receptor (AhR) signaling pathway (AID 651777); conditions: 1A2-DRE human hepatoma cells, luciferase, 24 h; activation: stronger effect = higher value; note: nearly all actives have a fitted effect of over 15% in size
Procedure, shortened: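 Human hepatoma 1A2-DRE cells stably carrying a DRE/CYP1A2 promoter–luciferase reporter, 1,200 cells/well, exposed to compound 24 hr at 37 C. Luciferase read by One-Glo luminescence after 30 min at room temperature; increased signal marks AhR activation.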

Sequence of Retinoic acid receptor RXR-alpha (Homo sapiens) (P19793 whole entry, looked up): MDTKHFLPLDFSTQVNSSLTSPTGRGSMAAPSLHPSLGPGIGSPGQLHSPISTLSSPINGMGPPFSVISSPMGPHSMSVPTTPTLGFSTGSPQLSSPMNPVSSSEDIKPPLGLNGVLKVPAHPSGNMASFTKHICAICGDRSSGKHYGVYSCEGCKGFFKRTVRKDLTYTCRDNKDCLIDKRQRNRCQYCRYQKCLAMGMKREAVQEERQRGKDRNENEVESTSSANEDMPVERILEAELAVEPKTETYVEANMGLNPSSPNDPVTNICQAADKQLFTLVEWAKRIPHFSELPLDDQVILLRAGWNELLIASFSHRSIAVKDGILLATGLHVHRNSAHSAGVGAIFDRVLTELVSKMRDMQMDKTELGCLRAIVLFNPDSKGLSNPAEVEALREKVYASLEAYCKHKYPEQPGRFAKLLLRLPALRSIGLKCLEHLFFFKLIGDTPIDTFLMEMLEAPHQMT
Sequence of Cytochrome P450 3A4 (Homo sapiens) (P08684 whole entry, looked up): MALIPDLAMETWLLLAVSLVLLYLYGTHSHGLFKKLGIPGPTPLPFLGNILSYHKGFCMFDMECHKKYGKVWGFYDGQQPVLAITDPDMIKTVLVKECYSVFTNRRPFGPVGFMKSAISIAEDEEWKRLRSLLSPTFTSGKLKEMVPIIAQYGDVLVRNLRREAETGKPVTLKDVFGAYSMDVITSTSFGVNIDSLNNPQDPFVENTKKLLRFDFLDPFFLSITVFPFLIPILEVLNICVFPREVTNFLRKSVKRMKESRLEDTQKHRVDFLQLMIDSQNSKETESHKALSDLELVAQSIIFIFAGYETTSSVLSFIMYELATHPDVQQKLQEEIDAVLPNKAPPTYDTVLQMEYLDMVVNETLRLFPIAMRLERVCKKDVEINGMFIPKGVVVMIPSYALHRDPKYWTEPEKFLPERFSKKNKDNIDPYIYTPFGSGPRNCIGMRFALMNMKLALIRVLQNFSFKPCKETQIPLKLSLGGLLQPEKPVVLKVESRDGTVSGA
Sequence of Tumor necrosis factor (Homo sapiens) (P01375 whole entry, looked up): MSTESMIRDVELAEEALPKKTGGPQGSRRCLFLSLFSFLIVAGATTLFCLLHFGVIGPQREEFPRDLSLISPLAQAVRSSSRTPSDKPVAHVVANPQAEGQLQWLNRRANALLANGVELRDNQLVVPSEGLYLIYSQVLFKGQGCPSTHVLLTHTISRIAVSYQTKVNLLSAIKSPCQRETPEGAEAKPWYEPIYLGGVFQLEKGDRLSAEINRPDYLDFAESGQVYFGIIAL

| SMILES | Potency [1] | Potency [2] | Potency [3] | Potency [4] | Potency [5] | outcome [6] | Potency [7] | Potency [8] | Potency [9] | Potency [10] | Potency [11] | Potency [12] | Potency [13] | max response [14] | outcome [15] | outcome [16] | Potency [17] | max response [18] | max response [19] | activation [20] |
| --- | --- | --- | --- | --- | --- | --- | --- | --- | --- | --- | --- | --- | --- | --- | --- | --- | --- | --- | --- | --- |
| C/C=C/C=O | > 92 µM (inactive) | > 92 µM (inactive) | inactive | inactive | inactive | inactive | inactive | inactive | inactive | inactive | inactive | inactive | inactive | -18.6% | inactive | inactive | inactive | – | – | – |
| CC(C)Br | > 92 µM (inactive) | > 92 µM (inactive) | inactive | inactive | inactive | inactive | inactive | inactive | inactive | inactive | inactive | inactive | inactive | -8.42% | inactive | inactive | inactive | 4.33% | -3.19% (inactive) | -0.85% (inactive) |
| CC(C)(OOC(C)(C)c1ccccc1)c1ccccc1 | > 92 µM (inactive) | > 92 µM (inactive) | inactive | inactive | – | – | inactive | inactive | inactive | inactive | inactive | inactive | inactive | -7.49% and -13.6% | inactive | inactive | inactive | -11% | 4.95% (inactive) | -0.821% (inactive) and 0.322% (inactive) |
| C=CCO | > 92 µM (inactive) | > 92 µM (inactive) | inactive | inactive | inactive | inactive | inactive | – | inactive | inactive | inactive | inactive | inactive | -10.3% | inactive | inactive | inactive | 1.87% | 7.67% (inactive) | -0.568% (inactive) |
| CCCCC(=O)Cl | > 92 µM (inactive) | > 92 µM (inactive) | inactive | inactive | inactive | inactive | inactive | inactive | inactive | inactive | inactive | inactive | inactive | -18.9% | inactive | inactive | inactive | -10.8% | -9.41% (inactive) | – |
| CCOC(=O)C1OC1(C)c1ccccc1 (stereo not given) | > 92 µM (inactive) | > 92 µM (inactive) | inactive | inactive | inactive | inactive | inactive | inactive | inactive | inactive | inactive | inactive | inactive | -8.71% | inactive | inactive | inactive | 1.36% | -0.211% (inactive) | -0.466% (inactive) |
| BrCC(Br)C1CCC(Br)C(Br)C1 (stereo not given) | > 92 µM (inactive) | > 92 µM (inactive) | inactive | – | – | inactive | inactive | inactive | – | inactive | inactive | inactive | inactive | 6.74% | inactive | inactive | inactive | -6.79% | 18% (inactive) | -0.172% (inactive) |
| ClCCOCCCl | > 92 µM (inactive) | > 92 µM (inactive) | inactive | inactive | inactive | inactive | inactive | – | inactive | – | inactive | inactive | inactive | 0.666% | inactive | inactive | inactive | 8.9% | 4.16% (inactive) | -0.172% (inactive) |
| Oc1ccc(Cl)c(Cl)c1Cl | > 92 µM (inactive) | > 92 µM (inactive) | inactive | inactive | inactive | inactive | – | inactive | inactive | inactive | inactive | inactive | inactive | -5.29% | inactive | inactive | inactive | – | – | 3.11% (inactive) |
| Cc1ccc(N)cc1C | > 92 µM (inactive) | > 92 µM (inactive) | inactive | inactive | inactive | inactive | inactive | inactive | inactive | inactive | inactive | inactive | inactive | -0.563% | inactive | inactive | inactive | -3.11% | -2% (inactive) | 3.36% (inactive) |
| CC12CC1(C)C(=O)N(c1cc(Cl)cc(Cl)c1)C2=O (stereo not given) | > 92 µM (inactive) | > 92 µM (inactive) | inactive | inactive | inactive | inactive | inactive | inactive | inactive | inactive | – | inactive | inactive | -5.02% and -2.83% | inactive | inactive | inactive | 4.78% | -13.5% (inactive) | -0.0704% (inactive) and 1.05% (inactive) |
| CCCCNC(=O)n1c(NC(=O)OC)nc2ccccc21 | > 92 µM (inactive) | > 92 µM (inactive) | – | 5.01 µM (active) | 6.31 µM (active) | inactive | inactive | – | inactive | inactive | inactive | inactive | – | 14.8% | inactive | inactive | – | 3.99% | -15.6% (inactive) | 8.93% (inactive) and 9.96% (inactive) |
| CCCCC#N | > 92 µM (inactive) | > 92 µM (inactive) | inactive | inactive | inactive | inactive | inactive | inactive | inactive | inactive | inactive | inactive | inactive | 2.48% | inactive | inactive | inactive | -4.26% | 11.5% (inactive) | 1.07% (inactive) |
